Results from PubChem BioAssay AID1159580 (chemical genetic matrix, 2015).
Hit rate of the full screen: of about 5,500 compounds, about 2,000 (36%) were called active. Inconclusive results (about 18%) are left out. This is one part of the list. A number with no mark means an inactive call. Cut-off read from the data, not from the text of the source: active = normalized growth mostly below about 0.91 (no sharp cut-off); inconclusive = no clear call, values can overlap the other calls; inactive = mostly above about 0.92.

Test: chemical genetic growth profiling, strain panel (AID 1159580);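 note: tested at 20 µM; growth read once vehicle control cultures reached saturation at 30 °C; 1 = growth at the plate median or of vehicle wells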
Settings: growth OD

Compound: COc1ccc(-c2cc(=O)c3c(O)cc(O)cc3o2)cc1
- normalized growth (S. cerevisiae deletion strains, locus YJR075W, strain HOC1, stronger effect = lower value): 0.976
- normalized growth (S. cerevisiae deletion strains, locus YKL009W, strain mrt4, stronger effect = lower value): 0.94
- normalized growth (S. cerevisiae deletion strains, locus YKL068W, stronger effect = lower value): 0.979
- normalized growth (S. cerevisiae deletion strains, locus YKL085W, strain MDH1 (second series), stronger effect = lower value): 0.98
- normalized growth (S. cerevisiae deletion strains, locus YKL085W, strain MDH1, stronger effect = lower value): 0.98
- normalized growth (S. cerevisiae deletion strains, locus YKL160W, strain elf1, stronger effect = lower value): 0.928
- normalized growth (S. cerevisiae deletion strains, locus YKL190W, strain CNB1, stronger effect = lower value): 0.985
- normalized growth (S. cerevisiae deletion strains, locus YKR001C, strain vps1, stronger effect = lower value): 0.991
- normalized growth (S. cerevisiae deletion strains, locus YKR026C, strain gcn3, stronger effect = lower value): 0.994
- normalized growth (S. cerevisiae deletion strains, locus YKR091W, strain srl3, stronger effect = lower value): 0.997
- normalized growth (S. cerevisiae deletion strains, locus YLL001W, strain dnm1, stronger effect = lower value): 0.954
- normalized growth (S. cerevisiae deletion strains, locus YLL026W, stronger effect = lower value): 0.997
- normalized growth (S. cerevisiae deletion strains, locus YLL041C, strain sdh2, stronger effect = lower value): 0.996
- normalized growth (S. cerevisiae deletion strains, locus YLR027C, strain aat2, stronger effect = lower value): 0.97
- normalized growth (S. cerevisiae deletion strains, locus YLR039C, strain RIC1, stronger effect = lower value): 0.975
- normalized growth (S. cerevisiae deletion strains, locus YLR058C, strain SHM2, stronger effect = lower value): 0.998
- normalized growth (S. cerevisiae deletion strains, locus YLR102C, strain apc9, stronger effect = lower value): 0.984
- normalized growth (S. cerevisiae deletion strains, locus YLR113W, strain HOG1, stronger effect = lower value): 0.694 (active)
- normalized growth (S. cerevisiae deletion strains, locus YLR221C, strain rsa3, stronger effect = lower value): 0.986
- normalized growth (S. cerevisiae deletion strains, locus YLR258W, strain gsy2, stronger effect = lower value): 0.97
- normalized growth (S. cerevisiae deletion strains, locus YLR262C, strain YPT6 (second series), stronger effect = lower value): 0.908
- normalized growth (S. cerevisiae deletion strains, locus YLR262C, strain YPT6, stronger effect = lower value): 0.92
- normalized growth (S. cerevisiae deletion strains, locus YLR268W, strain sec22, stronger effect = lower value): 0.985
- normalized growth (S. cerevisiae deletion strains, locus YLR320W, strain mms22, stronger effect = lower value): 0.97
- normalized growth (S. cerevisiae deletion strains, locus YLR330W, strain CHS5, stronger effect = lower value): 0.989
- normalized growth (S. cerevisiae deletion strains, locus YLR342W, strain FKS1 (second series), stronger effect = lower value): 1.11
- normalized growth (S. cerevisiae deletion strains, locus YLR342W, strain FKS1, stronger effect = lower value): 1.01
- normalized growth (S. cerevisiae deletion strains, locus YLR357W, strain rsc2, stronger effect = lower value): 1.01
- normalized growth (S. cerevisiae deletion strains, locus YLR370C, strain arc18, stronger effect = lower value): 0.98
- normalized growth (S. cerevisiae deletion strains, locus YLR371W, strain rom2, stronger effect = lower value): 0.99
- normalized growth (S. cerevisiae deletion strains, locus YLR384C, strain iki3, stronger effect = lower value): 1.02
- normalized growth (S. cerevisiae deletion strains, locus YLR418C, strain cdc73, stronger effect = lower value): 0.957
- normalized growth (S. cerevisiae deletion strains, locus YML016C, strain PPZ1, stronger effect = lower value): 1.02
- normalized growth (S. cerevisiae deletion strains, locus YML032C, strain rad52, stronger effect = lower value): 1
- normalized growth (S. cerevisiae deletion strains, locus YML120C, strain ndi1, stronger effect = lower value): 0.952
- normalized growth (S. cerevisiae deletion strains, locus YML124C, strain tub3, stronger effect = lower value): 0.99
- normalized growth (S. cerevisiae deletion strains, locus YMR058W, strain fet3, stronger effect = lower value): 0.983
- normalized growth (S. cerevisiae deletion strains, locus YMR078C, strain ctf18, stronger effect = lower value): 0.981
- normalized growth (S. cerevisiae deletion strains, locus YMR125W, strain sto1, stronger effect = lower value): 0.979
- normalized growth (S. cerevisiae deletion strains, locus YMR129W, stronger effect = lower value): 0.991
- normalized growth (S. cerevisiae deletion strains, locus YMR205C, strain PFK2, stronger effect = lower value): 0.968
- normalized growth (S. cerevisiae deletion strains, locus YMR223W, strain ubp8, stronger effect = lower value): 0.982
- normalized growth (S. cerevisiae deletion strains, locus YMR231W, strain pep5, stronger effect = lower value): 1.01
- normalized growth (S. cerevisiae deletion strains, locus YMR263W, strain SAP30, stronger effect = lower value): 0.975
- normalized growth (S. cerevisiae deletion strains, locus YMR307W, strain GAS1, stronger effect = lower value): 1.21
- normalized growth (S. cerevisiae deletion strains, locus YNL067W, strain RPL9B, stronger effect = lower value): 0.946
- normalized growth (S. cerevisiae deletion strains, locus YNL071W, strain lat1, stronger effect = lower value): 0.952
- normalized growth (S. cerevisiae deletion strains, locus YNL183C, strain NPR1, stronger effect = lower value): 0.784 (active)
- normalized growth (S. cerevisiae deletion strains, locus YNL209W, strain ssb2, stronger effect = lower value): 0.967
- normalized growth (S. cerevisiae deletion strains, locus YNL233W, strain BNI4, stronger effect = lower value): 0.984
- normalized growth (S. cerevisiae deletion strains, locus YNL248C, strain rpa49, stronger effect = lower value): 1.03
- normalized growth (S. cerevisiae deletion strains, locus YNL250W, strain rad50, stronger effect = lower value): 0.966
- normalized growth (S. cerevisiae deletion strains, locus YNL271C, strain bni1, stronger effect = lower value): 0.98
- normalized growth (S. cerevisiae deletion strains, locus YNL298W, strain CLA4, stronger effect = lower value): 0.994
- normalized growth (S. cerevisiae deletion strains, locus YNL307C, strain MCK1, stronger effect = lower value): 0.978
- normalized growth (S. cerevisiae deletion strains, locus YNL322C, strain KRE1 (second series), stronger effect = lower value): 0.984
- normalized growth (S. cerevisiae deletion strains, locus YNR049C, strain mso1, stronger effect = lower value): 0.994
- normalized growth (S. cerevisiae deletion strains, locus YNR052C, strain pop2, stronger effect = lower value): 0.973
- normalized growth (S. cerevisiae deletion strains, locus YOL012C, strain htz1): 0.966
- normalized growth (S. cerevisiae deletion strains, locus YOL147C, strain pex11, stronger effect = lower value): 0.99
- normalized growth (S. cerevisiae deletion strains, locus YOR001W, strain rrp6, stronger effect = lower value): 1
- normalized growth (S. cerevisiae deletion strains, locus YOR061W, strain CKA2, stronger effect = lower value): 0.991
- normalized growth (S. cerevisiae deletion strains, locus YOR069W, strain VPS5, stronger effect = lower value): 1
- normalized growth (S. cerevisiae deletion strains, locus YOR070C, strain gyp1, stronger effect = lower value): 0.968
- normalized growth (S. cerevisiae deletion strains, locus YOR080W, strain dia2, stronger effect = lower value): 1
- normalized growth (S. cerevisiae deletion strains, locus YOR083W, strain WHI5, stronger effect = lower value): 0.917
- normalized growth (S. cerevisiae deletion strains, locus YOR106W, strain vam3, stronger effect = lower value): 0.93
- normalized growth (S. cerevisiae deletion strains, locus YOR136W, strain idh2, stronger effect = lower value): 0.984
- normalized growth (S. cerevisiae deletion strains, locus YOR144C, strain elg1, stronger effect = lower value): 1
- normalized growth (S. cerevisiae deletion strains, locus YOR184W, strain ser1, stronger effect = lower value): 0.978
- normalized growth (S. cerevisiae deletion strains, locus YOR231W, strain MKK1, stronger effect = lower value): 0.869
- normalized growth (S. cerevisiae deletion strains, locus YOR265W, strain rbl2, stronger effect = lower value): 0.984
- normalized growth (S. cerevisiae deletion strains, locus YOR270C, strain vph1, stronger effect = lower value): 0.95
- normalized growth (S. cerevisiae deletion strains, locus YOR290C, strain snf2, stronger effect = lower value): 0.868
- normalized growth (S. cerevisiae deletion strains, locus YOR316C, strain cot1, stronger effect = lower value): 0.987
- normalized growth (S. cerevisiae deletion strains, locus YPL051W, strain arl3, stronger effect = lower value): 0.963
- normalized growth (S. cerevisiae deletion strains, locus YPL055C, strain LGE1, stronger effect = lower value): 0.982
- normalized growth (S. cerevisiae deletion strains, locus YPL078C, strain atp4, stronger effect = lower value): 0.92
- normalized growth (S. cerevisiae deletion strains, locus YPL106C, strain sse1, stronger effect = lower value): 0.946
- normalized growth (S. cerevisiae deletion strains, locus YPL240C, strain hsp82, stronger effect = lower value): 0.994
- normalized growth (S. cerevisiae deletion strains, locus YPL241C, strain CIN2, stronger effect = lower value): 0.999
- normalized growth (S. cerevisiae deletion strains, locus YPL256C, strain CLN2, stronger effect = lower value): 0.756 (active)
- normalized growth (S. cerevisiae deletion strains, locus YPR119W, strain clb2, stronger effect = lower value): 0.983
- normalized growth (S. cerevisiae deletion strains, locus YPR141C, strain kar3, stronger effect = lower value): 0.985
- normalized growth (S. cerevisiae deletion strains, locus YPR163C, strain tif3, stronger effect = lower value): 0.991
- normalized growth (S. cerevisiae deletion strains, locus YPR167C, strain met16, stronger effect = lower value): 0.985
- normalized growth (S. cerevisiae deletion strains, strain wtn01, stronger effect = lower value): 1
- normalized growth (S. cerevisiae strains, strain wild type, stronger effect = lower value): 0.991
